Here are results for 73 molecules from the antibiotic and cytotoxicity screens of Wong et al. (2023).

The structures appear in SMILES notation. About 1,500 (3.8%) of roughly 39,000 compounds were called active. The sample holds actives, similar compounds and a random draw of the others, so the mix is not that of the screen.

This assay concerns HSkMC (human skeletal muscle cells). The assay can be described thus: cytotoxicity call (relative viability < 0.9). The following applies: 10 µM.
Consider `C[C@@H]1CCCCO[C@@H](CN(C)CC2CC2)[C@H](C)CN([C@H](C)CO)C(=O)c2cc(NC(=O)Cc3ccccc3)ccc2O1`, for which the cytotoxicity call was “inactive”.

In the case of `CC[C@@H](C)NCCCCOc1ccc(Cl)cc1C(C)(C)C`, the cytotoxicity call is “active”. Consider `COc1ccc([Si](C)(C)[C@@H]2[C@@H](CCO)O[C@]3(C(=O)N(Cc4ccc(N(C=O)c5ccccc5)cc4)c4ccccc43)[C@H]2C)cc1`, for which the cytotoxicity call is “inactive”. Under `C[C@H](NC(=O)C[C@H]1CC[C@H](NC(=O)CN2CCOCC2)[C@@H](CO)O1)c1ccccc1` stands “inactive”; under `C=CCC[C@H](Cc1ccc(F)cc1)C(=O)O[C@H](CNC(=O)[C@H](CC=C)CC(=O)N(CCO)Cc1ccccc1)c1ccccc1`, “inactive”. For the molecule `COc1ccc(S(=O)(=O)Nc2ccc3c(c2)C(=O)N([C@H](C)CO)C[C@@H](C)[C@@H](CN(C)Cc2ccc(Cl)c(Cl)c2)OCCCC[C@H](C)O3)cc1`, the cytotoxicity call was “active”. For `C[C@@H]1CCCCO[C@@H](CN(C)C(=O)c2ccccc2)[C@@H](C)CN([C@@H](C)CO)C(=O)c2cc(NC(=O)Cc3ccccc3)ccc2O1`, the cytotoxicity call was “inactive”. Under `COc1ccc(S(=O)(=O)N(C)C[C@H]2Oc3c(NC(=O)Nc4c(C)noc4C)cccc3C(=O)N([C@@H](C)CO)C[C@@H]2C)cc1` stands “inactive”. On to `C=CC[C@@H](CC(=O)N(CCO)Cc1ccccc1)C(=O)N[C@@H](COC(=O)[C@H](CC=C)Cc1ccc(F)cc1)Cc1c[nH]c2ccccc12`, for which the cytotoxicity call is “active”. Under `COc1cccc(S(=O)(=O)Nc2ccc3c(c2)[C@@H]2C[C@H](CC(=O)NCc4cccc(F)c4)O[C@@H](CO)[C@@H]2O3)c1` stands “inactive”; under `CN(C)CC#Cc1ccc([C@@H]2[C@@H](CO)N3CCCCN(C(=O)CN(C)C)C[C@@H]23)cc1`, “inactive”. Under `C[C@@H]1CCCCO[C@H](CN(C)S(=O)(=O)c2ccc(Cl)cc2)[C@H](C)CN([C@H](C)CO)C(=O)c2cc(NS(=O)(=O)c3ccccc3)ccc2O1` stands “inactive”; under `COc1ccc(CN(C)C[C@H]2Oc3ccc(NS(C)(=O)=O)cc3C(=O)N([C@@H](C)CO)C[C@@H]2C)cc1`, “inactive”; under `Cl.Nc1c2c(nc3ccccc13)CCCC2`, “inactive”. Turning to `C[C@H](CO)N1C[C@H](C)[C@@H](CN(C)Cc2ccc(Cl)c(Cl)c2)Oc2ccc(NC(=O)Nc3ccccc3)cc2CC1=O`, the cytotoxicity call is “inactive”. The entry for `NCC[C@H]1CC[C@H](NC(=O)c2ccccc2F)[C@H](CO)O1` is “inactive”; for `COc1ccc(S(=O)(=O)Nc2cccc3c2O[C@@H](CN(C)Cc2ccncc2)[C@H](C)CN([C@@H](C)CO)C3=O)cc1` it is “inactive”.

Regarding `C[C@H](CO)N1C[C@H](C)[C@@H](CN(C)C(=O)Nc2cccc3ccccc23)Oc2ccc(NC(=O)Cc3ccccc3)cc2CC1=O`, the cytotoxicity call is “active”. Regarding `COc1ccc(NC(=O)Nc2ccc3c(c2)CC(=O)N([C@@H](C)CO)C[C@@H](C)[C@H](CN(C)Cc2ccc(Cl)c(Cl)c2)O3)cc1`, the cytotoxicity call is “inactive”. Under `Cc1noc(C)c1S(=O)(=O)Nc1ccc2c(c1)C(=O)N([C@H](C)CO)C[C@H](C)[C@@H](CN(C)Cc1ccc(Oc3ccccc3)cc1)O2` stands “inactive”; under `COC(=O)c1c(CC[C@@H](CO)NC(=O)N[C@H](Cn2cc(-c3ccccc3C)nn2)C(C)C)oc(C(C)=O)c1C(=O)OC`, “inactive”.

With `Cc1cc(CN)cc(C)c1NC(=O)c1ccc(-c2cc(Cl)ccc2Cl)o1`, the cytotoxicity call was “active”. As to `C[C@@H]1CN([C@H](C)CO)C(=O)c2cc(NS(=O)(=O)c3ccccc3)ccc2O[C@@H](C)CCCCO[C@H]1CN(C)Cc1ccc(Cl)c(Cl)c1`, the cytotoxicity call is “inactive”. With `C[C@@H]1CN([C@@H](C)CO)C(=O)c2cccc(NC(=O)CCCCCC(=O)Nc3ccccc3N)c2O[C@@H]1CN(C)Cc1ccc(Cl)c(Cl)c1`, the cytotoxicity call was “inactive”.

Consider `C[C@H]1CN([C@@H](C)CO)C(=O)c2cccc(NS(=O)(=O)c3cn(C)cn3)c2O[C@@H]1CN(C)CC1CCCCC1`, for which the cytotoxicity call is “inactive”. Under `C[C@H]1CN([C@@H](C)CO)C(=O)c2cc(NC(=O)Nc3ccc(C(F)(F)F)cc3)ccc2O[C@H]1CN(C)Cc1ccc(-c2ccccc2)cc1` stands “active”. On to `C[C@@H]1CN([C@@H](C)CO)S(=O)(=O)c2ccc(C#CC3(O)CCCC3)cc2O[C@@H]1CN(C)C(=O)Cc1cccnc1`, for which the cytotoxicity call is “inactive”. Under `COc1ccc(NC(=O)N(C)C[C@@H]2Oc3c(NC(=O)Nc4cccc5ccccc45)cccc3C(=O)N([C@H](C)CO)C[C@H]2C)cc1` stands “inactive”; under `Nc1ccc2cc3ccc(N)cc3nc2c1.O=S(=O)(O)O`, “active”. As for `COc1ccc(C[C@@H]2c3cc(OC)c(OC)cc3CC[N@+]2(C)CCC(=O)OCCCCCOC(=O)CC[N@@+]2(C)CCc3cc(OC)c(OC)cc3[C@H]2Cc2ccc(OC)c(OC)c2)cc1OC`, the cytotoxicity call is “active”. With `C[C@H](CO)N1C[C@H](C)[C@@H](CN(C)C(=O)Nc2ccccc2)Oc2ccc(NC(=O)CCCCCC(=O)Nc3ccccc3N)cc2C1=O`, the cytotoxicity call was “inactive”. Under `CCC(=O)OC1(C(=O)CCl)C(C)CC2C3CCC4=CC(=O)C=CC4(C)C3(F)C(O)CC21C` (stereo not drawn) stands “inactive”. On to `COc1ccccc1C#Cc1ccc2c(c1)O[C@@H](CN(C)Cc1cccnc1)[C@H](C)CN([C@H](C)CO)S2(=O)=O`, for which the cytotoxicity call is “active”.

Regarding `CC(C)=C[C@H]1[C@@H](c2nc3cc(Br)ccc3o2)C1(C)C`, the cytotoxicity call is “inactive”. Regarding `C[C@@H]1CN([C@@H](C)CO)C(=O)Cc2cc(NC(=O)Nc3cccc4ccccc34)ccc2O[C@@H]1CN(C)C(=O)Nc1ccc(C(F)(F)F)cc1`, the cytotoxicity call is “active”. The entry for `C[C@@H]1CN([C@H](C)CO)C(=O)c2cc(C#CCN(C)C)cnc2O[C@H]1CN(C)Cc1ccc(C(=O)O)cc1` is “inactive”; for `C[C@@H]1CCCCO[C@@H](CN(C)C(=O)Nc2cccc3ccccc23)[C@H](C)CN([C@@H](C)CO)C(=O)c2cc(NC(=O)Nc3ccc(C(F)(F)F)cc3)ccc2O1` it is “inactive”. Under `C[C@@H]1CN([C@@H](C)CO)C(=O)c2cc(NC(=O)Nc3ccccc3)ccc2O[C@@H]1CN(C)C(=O)Nc1cccc2ccccc12` stands “active”; under `N[C@H]1CCN(c2ccc(C(F)(F)F)cn2)C1`, “inactive”; under `COc1ccc(NC(=O)N(C)C[C@H]2OCCCC[C@H](C)Oc3ccc(NC(=O)C4CCCCC4)cc3C(=O)N([C@@H](C)CO)C[C@H]2C)cc1`, “inactive”. The entry for `CN1CCCN=C1C=Cc1cccc(O)c1.O=C(O)c1cc2ccccc2c(Cc2c(O)c(C(=O)O)cc3ccccc23)c1O` is “inactive”. For `COCC#Cc1ccc2c(c1)O[C@@H](CN(C)Cc1ccc3c(c1)OCO3)[C@H](C)CN([C@@H](C)CO)S2(=O)=O`, the cytotoxicity call was “inactive”. Regarding `CN(C)Cc1cn(CC[C@H]2CC[C@H](N)[C@@H](CO)O2)nn1`, the cytotoxicity call was “inactive”. Under `C[C@@H]1CN([C@@H](C)CO)C(=O)c2cc(NS(=O)(=O)c3ccc(F)cc3)ccc2O[C@@H](C)CCCCO[C@@H]1CN(C)S(=O)(=O)c1cn(C)cn1` stands “inactive”; under `C=CCC[C@H](Cc1ccc(F)cc1)C(=O)OC[C@@H](Cc1c[nH]c2ccccc12)NC(=O)[C@@H](CC=C)CC(=O)N[C@@H](CO)Cc1ccccc1`, “inactive”; under `C[C@H](CO)N1C[C@H](C)[C@@H](CN(C)S(=O)(=O)c2ccc(F)cc2)Oc2ccc(NC(=O)Nc3cccc4ccccc34)cc2C1=O`, “inactive”. On to `C[C@@H]1CC[C@@]2(OC1)O[C@H]1C[C@H]3[C@H]4CC=C5C[C@@H](O[C@@H]6O[C@H](CO)[C@@H](O[C@@H]7O[C@@H](C)[C@H](O)[C@@H](O)[C@H]7O[C@@H]7O[C@@H](C)[C@H](O)[C@@H](O)[C@H]7O)[C@H](O)[C@H]6O)CC[C@]5(C)[C@@H]4CC[C@]3(C)[C@H]1[C@@H]2C`, for which the cytotoxicity call was “active”. Under `CCC(=O)Nc1ccc2c(c1)C(=O)N(C)C[C@H](OC)[C@@H](C)CN(C(=O)CN1CCOCC1)[C@H](C)CO2` stands “inactive”; under `NC(=O)CCN1C(=O)c2ccccc2C1=O`, “inactive”; under `CCOc1cc(OCC)cc(C(=O)N[C@@H](Cc2ccc(-n3cc(-c4ccc(C(=O)NO)s4)nn3)cc2)C(=O)OC)c1`, “inactive”. Take `C[C@H](CO)N1C[C@H](C)[C@H](CN(C)S(=O)(=O)c2cccs2)Oc2c(NS(=O)(=O)c3ccccc3)cccc2C1=O`: the cytotoxicity call was “inactive”. Under `CN1C(=O)c2cc(NC(=O)C3CCCC3)ccc2OC[C@H]2O[C@@H](CC(=O)NCCc3ccncc3)CC[C@@H]21` stands “inactive”. The entry for `CC(C)(C)c1cc(CCC(=O)OCC(COC(=O)CCc2cc(C(C)(C)C)c(O)c(C(C)(C)C)c2)(COC(=O)CCc2cc(C(C)(C)C)c(O)c(C(C)(C)C)c2)COC(=O)CCc2cc(C(C)(C)C)c(O)c(C(C)(C)C)c2)cc(C(C)(C)C)c1O` is “inactive”; for `C[C@H](CO)N1C[C@H](C)[C@H](CN(C)S(=O)(=O)c2ccc(Cl)cc2)Oc2ccc(NC(=O)Nc3ccc(C(F)(F)F)cc3)cc2CC1=O` it is “active”. Take `C[C@H](CO)N1C[C@H](C)[C@@H](CN(C)C(=O)Nc2ccc(F)cc2)OCCCC[C@H](C)Oc2ccc(NS(=O)(=O)c3ccc(F)cc3)cc2C1=O`: the cytotoxicity call is “inactive”. In the case of `CO[C@@]12[C@@H]3N[C@@H]3CN1C1=C(C(=O)C(N)=C(C)C1=O)[C@@H]2COC(N)=O`, the cytotoxicity call is “active”. The entry for `NCC1OC(OC2C(CO)OC(OC3C(O)C(N)CC(N)C3OC3OC(CN)C(O)C(O)C3N)C2O)C(N)C(O)C1O.O=S(=O)(O)O.O=S(=O)(O)O.O=S(=O)(O)O` (stereo not drawn) is “inactive”; for `O=S1(=O)C[C@H](O)[C@@H](N2CCN(CCO)CC2)C1` it is “inactive”. The entry for `CC1(C)CC[C@]2(C(=O)O[C@@H]3O[C@H](CO)[C@@H](O)[C@H](O)[C@H]3O)CC[C@]3(C)C(=CC[C@H]4[C@@]5(C)CC[C@@H](O[C@@H]6O[C@H](C(=O)O)[C@@H](O[C@@H]7OC[C@@H](O)[C@H](O)[C@H]7O)[C@H](O[C@@H]7OC[C@](O)(CO)[C@H]7O)[C@H]6O)C(C)(C)[C@@H]5CC[C@]43C)[C@@H]2C1` is “inactive”; for `C=C(CO)C(=O)O[C@@H]1[C@H]2C(=C)C(=O)O[C@@H]2[C@H]2O[C@]2(C)CC/C=C(/C(=O)OC)[C@H]1OC(C)=O` it is “active”.

Take `Cc1noc(C)c1S(=O)(=O)Nc1ccc2c(c1)C(=O)N([C@H](C)CO)C[C@@H](C)[C@@H](CN(C)Cc1ccc(Oc3ccccc3)cc1)O2`: the cytotoxicity call is “inactive”. With `C[C@H]1CN([C@@H](C)CO)C(=O)c2cc(NC(=O)Nc3ccc(C(F)(F)F)cc3)ccc2O[C@@H]1CN(C)Cc1ccc(Cl)c(Cl)c1`, the cytotoxicity call is “inactive”.

`Cc1noc(C)c1NC(=O)Nc1ccc2c(c1)C(=O)N([C@@H](C)CO)C[C@@H](C)[C@H](CN(C)Cc1ccc(Cl)c(Cl)c1)OCCCC[C@H](C)O2`: the cytotoxicity call is “inactive”. The entry for `COc1ccc([Si](C)(C)[C@@H]2[C@@H](CCO)O[C@]3(C(=O)N(Cc4ccc(N5C(=O)c6ccccc6Oc6ccccc65)cc4)c4ccccc43)[C@H]2C)cc1` is “inactive”; for `C[C@H](CO)N1C[C@H](C)[C@@H](CN(C)Cc2ccc(Cl)c(Cl)c2)OCCCC[C@H](C)Oc2ccc(NC(=O)CCC(F)(F)F)cc2C1=O` it is “inactive”. The entry for `C[C@H]1CCCCO[C@@H](CN(C)C(=O)Nc2ccccc2)[C@@H](C)CN([C@@H](C)CO)C(=O)c2cc(NC(=O)NC3CCCCC3)ccc2O1` is “inactive”.

`COc1cccc(S(=O)(=O)N[C@H]2CC[C@H](CCn3cc(-c4ccccc4OC)nn3)O[C@H]2CO)c1`: the cytotoxicity call was “inactive”. Regarding `C[C@@H]1CN([C@@H](C)CO)C(=O)c2ccccc2-c2ccccc2CO[C@H]1CN(C)C(=O)Nc1ccc(F)cc1`, the cytotoxicity call was “inactive”. In the case of `COc1cccc(NC(=O)N2C[C@@H](O)COC[C@@H]3O[C@@H](CC(=O)NCc4ccccc4F)CC[C@H]32)c1`, the cytotoxicity call is “inactive”. Under `C[C@H](CO)N1C[C@H](C)[C@H](CN(C)S(=O)(=O)c2ccccc2)Oc2ccc(NS(=O)(=O)c3cn(C)cn3)cc2C1=O` stands “inactive”. The entry for `CCS(=O)(=O)CCn1c([N+](=O)[O-])cnc1C` is “inactive”. With `C[C@@H]1CN([C@@H](C)CO)C(=O)Cc2cc(NS(=O)(=O)c3ccccc3)ccc2O[C@H]1CN(C)Cc1ccc(-c2ccccc2)cc1`, the cytotoxicity call is “inactive”. `CC1=Nc2ccccc2NC(C)(C)C1`: the cytotoxicity call is “inactive”.
